Results filed as inconclusive are left out. The source made the active and inactive calls. The calls were made as follows: active = hit-call score of the fitted dose curve at least 0.9, where 1 is the maximum; inconclusive = response in the unintended direction; inactive = score below 0.9.
Experiment: CCTE_Deisenroth_AIME_384WELL_CTox_Active: Cytotoxicity Assessment (CTOX) in CCTE's 384-well Estrogen Receptor Transactivation Assay with AIME metabolic competence (metabolism positive), Deisenroth Lab (AID 2284037);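 also: chemicals first conditioned 2 h by alginate-bound induced rat liver S9 before cells; activity means signal loss indicating cell death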
Procedure: CCTE_Deisenroth_AIME_384WELL (AIME metabolism assay) is a cell-based, single-readout assay that uses VM7Luc4E2, a human mammary gland/breast cell line, with measurements taken at 24 hour after chemical dosing in a 384-well plate.CCTE_Deisenroth_AIME_384WELL_CTox_Active is one of four assay components measured or calculated from the CCTE_Deisenroth_AIME_384WELL assay. It is designed to make measurements of a protease substrate, a type of viability indicator, as detected with substrate cleavage to a fluorescent probe in living cells.CCTE_Deisenroth_AIME_384WELL_CTox_Active is a component of the CCTE_Deisenroth_AIME_384WELL assay that measures the effect of retroftting the VM7Luc ERTA assay with the Alginate Immobolization of Metabolic Enzymes (AIME) metabolism method. AIME is optimized to impart phase I hepatic metabolism using phenobarbital/beta-naphthoflavone induced hepatic S9 from male Sprague Dawley rats. Parent chemicals are incubated for 2 hours in the AIME assay prior to transfer to the VM7Luc ERTA assay plate. […] This endpoint evaluates cytotoxicity in metabolism positive mode. Using a type of flourescent probe in VM7Luc cells, loss-of-signal activity can be used to understand loss of viability. This assay endpoint, CCTE_Deisenroth_AIME_384WELL_CTox_Active, was analyzed with bidirectional fitting in the ERTA assay.
The AIME procedure consists of a preparative "pre-stamping" step using a barium chloride/poly-L-lysine (PLL) solution followed by "stamping" the lid in alginate-hepatic S9 (metabolism positive) or alginate-water (metabolism negative) to form microspheres. Once stamping is completed, the AIME lids are placed in duplicate microplates (metabolism positive or negative) containing chemical solutions and incubated for two hours to facilitate metabolic reactions. The conditioned medium, containing parent chemical or metabolites, is then transferred to the cell-based VM7Luc Estrogen Receptor Transactivation Assay (ERTA) for 24 hours. A typical experimental design tests a 10-point concentration series (0.002 - 200 uM) for 8 compounds (96-well format) (Deisenroth 2020) or 32 compounds (384-well format) (Hopperstad 2022) in single technical replicate. AIME assay controls include trans-stilbene (bioactivated control) and ethylparaben (bioinactivated control). ERTA assay plate controls include 17-beta estradiol (positive control) and DMSO (solvent control). Experiments typically comprise a minimum of four experimental replicates (n=4).
With `O=C1OC(=O)c2c(Cl)c(Cl)c(Cl)c(Cl)c21` the outcome was “inactive”.
For `CCCCCCCCC=CCCCCCCCC1=NCCN1CCO`, the outcome was “inactive”.
In the case of `C=CC(C)(O)CCC=C(C)C` (stereo not given), the outcome is reported as “inactive”.
For `Clc1ccc(C(c2ccccc2Cl)C(Cl)Cl)cc1` (stereo not given), the AC50 was 100 µM (active).
For `O=C1NC2NC(=O)NC2N1` (stereo not given), the outcome was “inactive”.
In the case of `Nc1ccc(N)c2c1C(=O)c1ccccc1C2=O`, the AC50 is reported as 52 µM (active).
For `CC(C)CCCCCCc1ccc(OCCOCCO)cc1`, the outcome was “inactive”.
In the case of `CCCCC(CC)COC(C)=O` (stereo not given), the outcome is reported as “inactive”.
With `CS(C)=O` the outcome was “inactive”.
In the case of `CCCCC(CC)COC(=O)c1ccc(O)cc1` (stereo not given), the outcome is reported as “inactive”.
With `CCCCCCCCSCCO` the outcome was “inactive”.
With `O=P(O)(O)O` the outcome was “inactive”.
With `O=[N+]([O-])c1ccc(O)cc1C(F)(F)F` the AC50 was 62.2 µM (active).
In the case of `COc1ccccc1N=Nc1c(S(=O)(=O)O)cc2cc(S(=O)(=O)O)cc(NC(C)=O)c2c1O`, the outcome is reported as “inactive”.
In the case of `CCCCCCCCCCCC(=O)OCC(O)CO` (stereo not given), the AC50 is reported as 0.0666 µM (active).
In the case of `OCc1cccc(Oc2ccccc2)c1`, the outcome is reported as “inactive”.
In the case of `CCCCCCCCCCCCCCN(CCO)CCO`, the outcome is reported as “inactive”.
In the case of `CC(C)CC(C)CC(O)CC(C)C` (stereo not given), the outcome is reported as “inactive”.
In the case of `CCC(=O)O[C@@H]1C[C@H]2CC[C@]1(C)C2(C)C`, the outcome is reported as “inactive”.
For `CCNCCO`, the outcome was “inactive”.
With `Oc1ccc2cc(SSc3ccc4cc(O)ccc4c3)ccc2c1` the outcome was “inactive”.
For `CCCCCCC(C)(C)S`, the outcome was “inactive”.
In the case of `O=C(CC(=O)c1ccccc1)c1ccccc1`, the outcome is reported as “inactive”.
With `COCCOCCOCCO` the outcome was “inactive”.
In the case of `Nc1ccc2cc(S(=O)(=O)O)cc(O)c2c1N=Nc1ccccc1C(F)(F)F`, the AC50 is reported as 46.4 µM (active).

Reference: PubChem BioAssay (EPA / NIEHS)
